ELG1 genotoxic = induces genotoxicity in HEK293T cells with luciferase-tagged ELG1; Potency, µM (top dose mostly 46 µM), usual class: activators; HEK293T ELG1-luciferase reporter, luminescence, 16 h; AID 504466; 1.3% of 330,000 active; note: nearly all actives have a fitted effect of over 60% in size
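DMSO vehicle served as control against compound-treated ELG1-luciferase HEK293T cells; exposure lasted 16 hr at 37 °C and 5% CO2, followed by ONE-Glo luminescence detection after 30 min.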
FLuc modulator = counter-screen for miR-21 project: firefly luciferase inhibitors or activators | P08659 | purified FLuc, Km substrates, luminescence inhibition | Potency, µM (highest dose often 57.5 µM), hits mostly inhibitors | 6.9% of 360,000 active; note: nearly all actives have a fitted effect of over 55% in size
Target sequence (P08659 whole entry, looked up): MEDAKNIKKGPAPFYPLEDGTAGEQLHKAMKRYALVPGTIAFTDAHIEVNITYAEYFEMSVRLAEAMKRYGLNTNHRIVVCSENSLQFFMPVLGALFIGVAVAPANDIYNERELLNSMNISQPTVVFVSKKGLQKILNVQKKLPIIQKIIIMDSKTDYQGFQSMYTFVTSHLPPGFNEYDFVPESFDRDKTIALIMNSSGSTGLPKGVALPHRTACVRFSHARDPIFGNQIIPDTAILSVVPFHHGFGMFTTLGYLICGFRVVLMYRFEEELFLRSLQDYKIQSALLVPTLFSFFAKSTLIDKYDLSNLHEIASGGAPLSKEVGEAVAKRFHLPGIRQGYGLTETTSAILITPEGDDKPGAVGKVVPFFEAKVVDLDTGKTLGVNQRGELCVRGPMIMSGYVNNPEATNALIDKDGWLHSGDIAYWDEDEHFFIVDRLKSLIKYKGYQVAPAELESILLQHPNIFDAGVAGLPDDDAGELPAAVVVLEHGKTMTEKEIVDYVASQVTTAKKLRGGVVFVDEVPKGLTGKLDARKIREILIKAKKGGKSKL
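Purified P. pyralis luciferase, 10 nM final, with Km-level 10 uM D-luciferin and 10 uM ATP in 50 mM Tris acetate pH 7.5, 10 mM Mg acetate, 0.01% Tween-20, 0.05% BSA; 6-point qHTS titration about 60 µM downward; luminescence read.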
Rab9 promoter act = activators of Rab9 promoter; Huh7 Rab9 promoter-luciferase reporter, luminescence, 24 h; Potency, µM (top dose mostly 9.22 µM), usual class: activators; 2.8% of 320,000 active; AID 485297; note: nearly all actives have a fitted effect of over 60% in size
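Luciferase signal after 10 min detection reagent at ambient indicates Rab9 promoter upregulation; stably transfected Huh7 cells were treated 24 h with compound in DMSO at 37 °C, 5% CO2.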
NPC1 prom act = NPC1 promoter activation; Huh7 NPC1 promoter luciferase reporter, 24 h; 2.4% of 320,000 active; Potency, µM (titrated, usually from 9.22 µM), most hits filed as activators; note: nearly all actives have a fitted effect of over 60% in size
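Luminescence read-out of NPC1 promoter-driven luciferase in stably transfected Huh7 cells; compounds delivered in DMSO and left 24 h at 37C, 5% CO2, qHTS titration format.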
Luc counter = blocks Kinase-Glo luciferase, a counter-screen artifact | Q27757 | Kinase-Glo luciferase, ATP luminescence, 8 min | Potency, µM (highest dose often 38.3 µM), most hits filed as inhibitors | 0.28% of 200,000 active | AID 1379; note: nearly all actives have a fitted effect of over 60% in size
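Compounds were added to a substrate mix at pH 7.2 (50 mM imidazole, 10 uM ATP, within the enzyme's linear range), followed by Kinase-Glo detection reagent; luminescence was measured after 8 minutes at ambient temperature.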
SMN2 splice enh = increases expression of the SMN2 splice variant. HEK293 SMN2-luciferase splicing reporter, luminescence, 30-36 h. Potency, µM (highest dose often 46.1 µM), usual class: activators. 2.8% of 210,000 active. AID 1458; note: nearly all actives have a fitted effect of over 55% in size
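HEK293 cells carry an SMN2 […]–luciferase reporter in which exon 7 inclusion puts luciferase in frame. Cells were plated 10-12 h before compound addition, then incubated 30-36 h at 37C. ONE-Glo luminescence was read; sodium butyrate at 4.5 mM final served as control.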
Of the large screens only hits and unclear results are named; the others gave an inactive call. Only some compounds are listed: those with a hit (about 7.5% of all), similar ones and a draw of the others. Calls come from the whole dose curve; as a rule, active = well fitted curve in the direction sought with a large enough effect; inconclusive = small, poorly fitted or top-dose-only effect, or another doubt; inactive = no such curve, though single readings can be large; an effect the other way counts as inactive or inconclusive.

CC(=O)Nc1ccc(C(=O)CSc2nnc3ccc4ccccc4n23)cc1	none (no result: ELG1 genotoxic, Rab9 promoter act, NPC1 prom act, Luc counter, SMN2 splice enh)
Cc1cc(C)cc(N2CCn3c2nc2c3c(=O)n(Cc3c(F)cccc3Cl)c(=O)n2C)c1	none (no result: ELG1 genotoxic, Rab9 promoter act, NPC1 prom act, Luc counter, SMN2 splice enh)
Oc1ccc(/C=N/Nc2ncnc3c2ncn3Cc2ccccc2)cc1O	ELG1 genotoxic inconclusive, FLuc modulator 9.5µM
Cc1c(C)n2c(SCC(=O)N3CCCCCC3)nnc2[nH]c1=O	none (no result: Luc counter, SMN2 splice enh)
O=C(N/N=C/c1ccc(OC(=O)c2ccccc2Br)cc1)c1ccccn1	none (no result: Luc counter, SMN2 splice enh)
CCCN(C(=O)Nc1cn(CC(C)C)c(=O)c2ccccc12)c1ccc(F)cc1	none (no result: ELG1 genotoxic, Rab9 promoter act, NPC1 prom act, Luc counter, SMN2 splice enh)
CC(/C=C/c1ccc(N(C)C)cc1)=N\N=C(/N)SC1CC(=O)N(c2ccc(C(=O)O)cc2)C1=O (stereo unspecified)	ELG1 genotoxic inconclusive, FLuc modulator 1.1µM, Rab9 promoter act inconclusive, SMN2 splice enh inconclusive
CCOC(=O)c1ccccc1NC(=O)CSc1nnc(Cc2cccn2C)n1-c1ccc(F)cc1	Rab9 promoter act 3.2µM
CCOC(=O)c1c(NC(=O)c2noc3c2CC(C(C)(C)C)CC3)sc2c1CCCC2 (stereo unspecified)	none (no result: ELG1 genotoxic, Rab9 promoter act, NPC1 prom act, Luc counter)
Cc1cc(C)n(CC(=O)Nc2ccc(F)c(F)c2)c(=O)c1C#N	none (no result: ELG1 genotoxic, Rab9 promoter act, NPC1 prom act, Luc counter, SMN2 splice enh)
COC(=O)c1oc2ccc(OC)cc2c1N	FLuc modulator 21.3µM, SMN2 splice enh inconclusive
CCOC(=O)c1cc(-c2ccccc2)sc1NC(=O)C(C)(C)C	none
Cc1cc(/C=C2\Cc3ccccc3C2=O)c(C)n1-c1ccccc1	ELG1 genotoxic 1.2µM, FLuc modulator 0.19µM, SMN2 splice enh 4.5µM
COc1cc(/C=N/NC(=O)c2ccccn2)cc2c1OCO2	ELG1 genotoxic inconclusive, FLuc modulator 23.9µM, Rab9 promoter act inconclusive, NPC1 prom act inconclusive, SMN2 splice enh 11.2µM
CCOC(=O)c1csc(NC(=O)c2cc3ccccc3o2)n1	ELG1 genotoxic inconclusive, FLuc modulator 3.4µM, Rab9 promoter act inconclusive, NPC1 prom act inconclusive (no result: Luc counter, SMN2 splice enh)
Cc1nc2ccc(-c3ccccc3)cc2o1	FLuc modulator 17µM
O=C(Nc1ccc2nc(C3CC3)n(Cc3ccc(F)cc3)c(=O)c2c1)c1ccco1	SMN2 splice enh inconclusive
O=C(O)c1ccc(-n2ncc3c2/C(=C/c2cccc([N+](=O)[O-])c2)CC3)cc1	FLuc modulator 10.7µM, Rab9 promoter act 2.82µM, NPC1 prom act 1.58µM (no result: Luc counter, SMN2 splice enh)
CC(C)(C)CN1CCC(Oc2cccc(C(=O)N3CCNC(=O)C3(C)C)c2)CC1	none (no result: Luc counter, SMN2 splice enh)
COc1ccc(C2=NN(c3nc(C(=O)O)cs3)C(O)(C(F)(F)F)C2)c(OC)c1 (stereo unspecified)	FLuc modulator 10.7µM
O=C(c1ccc2oc(CCCc3ccccc3)nc2c1)N1CCCC(CCCO)C1 (stereo unspecified)	none (no result: Luc counter, SMN2 splice enh)
Cc1ccc(CSc2nnc(SCC(=O)N/N=C/c3c[nH]c4ccccc34)s2)cc1	ELG1 genotoxic inconclusive, FLuc modulator inconclusive
Cc1ccc(NC(=O)Nc2ncnc3nc[nH]c23)cc1	ELG1 genotoxic inconclusive, FLuc modulator 12µM, Rab9 promoter act 2.82µM, NPC1 prom act 3.55µM (no result: Luc counter, SMN2 splice enh)
Cc1ccc(OCC(=O)Nc2ccncc2)c(C)c1	FLuc modulator 12µM (no result: Luc counter, SMN2 splice enh)
COc1ccc(/C=C/C(=O)c2ccc(C)c([N+](=O)[O-])c2)cc1O	FLuc modulator 4.8µM
COc1ccccc1CNC(=O)COC(=O)C1CCN(S(=O)(=O)c2ccc(C)c(C)c2)CC1	none (no result: Luc counter, SMN2 splice enh)
O=C1C(Cl)=C(NC2CCCCC2)C(=O)N1c1ccc(Cl)cc1	ELG1 genotoxic inconclusive, FLuc modulator 4.78µM, SMN2 splice enh inconclusive
Cc1cc(C=C2C(=O)c3ccccc3C2=O)c(C)n1-c1ccccc1	ELG1 genotoxic inconclusive, FLuc modulator 0.12µM, Luc counter inconclusive
COc1ccc(-c2noc(CCCC(=O)Nc3cccc(Cl)c3C)n2)cc1	none (no result: ELG1 genotoxic, Rab9 promoter act, NPC1 prom act, Luc counter, SMN2 splice enh)
C=CCc1ccccc1OCc1nc2ccc(C)cc2[nH]1	FLuc modulator inconclusive (no result: ELG1 genotoxic, Rab9 promoter act, NPC1 prom act, Luc counter)
COc1cccc(/C=N/NC(=O)c2ccoc2C)c1	ELG1 genotoxic inconclusive, FLuc modulator 10.7µM, Rab9 promoter act 1.58µM, NPC1 prom act 2.51µM (no result: Luc counter, SMN2 splice enh)
COC(=O)c1sc2cccc(F)c2c1S(=O)(=O)N1CCN(c2ccc(F)cc2)CC1	none (no result: ELG1 genotoxic, Rab9 promoter act, NPC1 prom act, Luc counter, SMN2 splice enh)
CN(C)S(=O)(=O)c1ccc(C(=O)NCc2ccccc2)cc1	none
Cn1ncc2c(O/N=C(\N)c3ccc(C(C)(C)C)cc3)ncnc21	FLuc modulator 15µM (no result: Luc counter, SMN2 splice enh)
CC1=C(c2ccc(F)cc2)S(=O)(=O)N=C1N1CCC(C(=O)NCCc2cccc(C)c2)CC1	none (no result: ELG1 genotoxic, Rab9 promoter act, NPC1 prom act, Luc counter, SMN2 splice enh)
Cc1nc2ccc(NC(=O)c3cccc(C(F)(F)F)c3)cc2o1	ELG1 genotoxic inconclusive
Cc1ccc(C(=O)/C=C/c2ccc3c(c2)OCO3)o1	FLuc modulator 2.39µM
CCCCCCCCC/C=C/CC1CC(=O)OC1=O (stereo unspecified)	none (no result: ELG1 genotoxic, FLuc modulator, Rab9 promoter act, NPC1 prom act, Luc counter)
Cc1ccc2oc3c(c(=O)c2c1)C(c1ccc(O)cc1)N(c1nc(C)c(C)s1)C3=O (stereo unspecified)	none (no result: ELG1 genotoxic, Rab9 promoter act, NPC1 prom act, Luc counter)
CN(c1cccc(NC(=O)COc2ccc(Cl)cc2Cl)c1)S(C)(=O)=O	FLuc modulator 1.2µM, Rab9 promoter act inconclusive
CC(C)c1ccc(C(=O)NNC(=O)C2C3CCC(C3)C2C(=O)O)cc1 (stereo unspecified)	ELG1 genotoxic 4.6µM, FLuc modulator 7.6µM, Rab9 promoter act 1.3µM, NPC1 prom act 0.5µM (no result: Luc counter, SMN2 splice enh)
Cc1ccc(Nc2ccc(N3CCN(C(=O)c4cccc([N+](=O)[O-])c4)CC3)nn2)cc1	none (no result: ELG1 genotoxic, Rab9 promoter act, NPC1 prom act, Luc counter, SMN2 splice enh)

Source: PubChem BioAssay (National Center for Advancing Translational Sciences (NCATS))
